GPR151 activ – activators of human GPR151; PathHunter beta-arrestin GPR151 cells, luminescence; activation, % at 11.2 µM; AID 1508602; hit rate 1% among 650,000; Q8TDV0; in the data active = activation above about 4.9%;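 also: 0% = median of compound wells and 100% = cells with positive control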
MITF inh – inhibitors of human MITF; O75030; AlphaScreen MITF homodimerization, bead proximity signal; inhibition, % at 2.6 µM; hit rate 0.91% among 650,000; in the data active = inhibition above about 50%;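 also: 0% = vehicle wells with protein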
Target sequence (O75030 whole entry, looked up): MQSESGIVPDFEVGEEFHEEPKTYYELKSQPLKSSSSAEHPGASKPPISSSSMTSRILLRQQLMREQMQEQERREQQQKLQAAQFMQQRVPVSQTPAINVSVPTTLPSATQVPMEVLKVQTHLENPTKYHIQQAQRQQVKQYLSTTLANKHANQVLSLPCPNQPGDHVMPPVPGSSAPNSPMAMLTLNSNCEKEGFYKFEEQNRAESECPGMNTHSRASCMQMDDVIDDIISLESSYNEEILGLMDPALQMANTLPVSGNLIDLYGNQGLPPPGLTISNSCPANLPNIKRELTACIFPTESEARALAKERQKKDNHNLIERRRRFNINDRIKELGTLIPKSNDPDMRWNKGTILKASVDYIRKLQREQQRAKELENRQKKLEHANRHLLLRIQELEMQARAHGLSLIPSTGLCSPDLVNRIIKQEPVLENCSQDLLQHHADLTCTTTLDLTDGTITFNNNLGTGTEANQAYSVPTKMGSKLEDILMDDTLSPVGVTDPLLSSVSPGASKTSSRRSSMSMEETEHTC
FBW7 activator – human FBW7 E3 ligase activation, primary screen; Q969H0; AlphaScreen FBW7–phospho-cyclin E peptide binding, activator screen; normalized activity (activation), % at 26.1 µM; hit rate 0.13% among 650,000; in the data active = normalized activity above about 1.9%;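 also: purified mutant Fbw7 with reduced substrate affinity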
TEAD-YAP inh – TEAD-YAP interaction inhibition. HEK-TIYL cells, TEAD-Gal4/YAP UAS-luciferase luminescence. AID 1259422. hit rate 1.4% among 640,000. inhibition, % at 9.12 µM; in the data active = inhibition above about 32%;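 also: 0% = median of test compound wells and 100% = reference inhibitor wells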
* = called active by the depositor. Most compounds without a hit are left out; they make up all but 3.4% or so of the library.

SMILES	GPR151 activ	MITF inh	FBW7 activator	TEAD-YAP inh
O=C(CSc1nc2ccccc2[nH]1)Nc1ccc(Cl)cc1O	-1.7	12.5	1.1	34.8*
CCOc1ccc(C(=O)O/N=C(\N)c2ccccn2)cc1	-7.4	2.6	0.0	91.5*
O=C(O)c1ccc(C(=O)Nc2ccccc2S(=O)(=O)Nc2nccs2)cc1	-0.8	9.3	3.7*	-3.9
O=C(NCc1ccccc1)N1CCC2(CC1)NCCc1c2[nH]c2ccc(Cl)cc12	0.3	17.3	-0.3	-1.2
O=C(Nc1nc([N+](=O)[O-])cs1)c1ccc(Cl)cc1Cl	-8.8	6.5	-0.3	88.5*
COCCn1c(=NC(=O)C(C)(C)C)sc2cc(OC)ccc21	0.1	-4.6	0.0	1.7
Cc1ccc(NC(=O)C2COc3ccccc3O2)c(Br)c1 (configuration not stated)	0.7	-0.9	0.0	-41.3
Oc1ccc(-c2csc(Nc3ccccc3)n2)cc1O	1.3	66.3*	0.0	-14.8
CN(C)C(=O)CSc1nnc(-c2ccco2)n1C	-0.6	17.4	2.1*	5.1
COc1ccc2nc(NC(=O)c3ccco3)sc2c1	-7.6	5.4	0.0	41.8*
CCOc1ccc(Nc2nc(-c3sc(C)nc3C)cs2)cc1	-0.5	6.0	-0.1	41.3*
OCCC1CCCCN1c1ccnc2c(-c3ccc(CO)cc3)cnn12 (configuration not stated)	-0.5	-1.4	-0.1	-26.8
COC(=O)C1=C(C)N(c2ccc(OC)c(OC)c2)C(=O)/C1=C\c1ccc2c(c1)OCO2	-0.3	1.1	-0.1	4.6
COc1ccc(CNc2ccc3ncc(-c4ccncc4)n3n2)cc1	-0.4	-1.4	-0.2	65.8*
Cn1c(=O)c2[nH]c(Nc3cccc(C(F)(F)F)c3)nc2n(C)c1=O	0.8	16.2	0.0	44.6*
Cc1nnc2sc(SCc3ccc([N+](=O)[O-])cc3)nn2c1=O	0.4	-4.8	0.0	0.8
O=C(O)/C(=C\c1cccc([N+](=O)[O-])c1)NC(=O)c1ccccc1Cl	0.2	-3.5	0.1	-3.6
S=C(Nc1ccccc1)N1CCN(Cc2ccc3c(c2)OCO3)CC1	0.6	2.4	0.1	6.1
CC(=O)c1c(C)[nH]c(C(=O)OCC(=O)Nc2nc(-c3ccc(C)cc3)cs2)c1C	2.1	-13.2	0.7	36.7*
CCOc1ccccc1C(=O)N(c1cccc(Cl)c1)C1C=CS(=O)(=O)C1 (configuration not stated)	-0.1	-3.4	-0.2	-9.3
CCOc1ccc(S(=O)(=O)Nc2cc([N+](=O)[O-])ccc2OC)cc1	1.9	9.8	-0.1	51.3*
COc1ccc(C2Nc3ccccc3C(=O)N2c2ccccc2)c(OC)c1 (configuration not stated)	-2.0	-1.7	0.1	-26.4
COc1ccc2[nH]c(=O)c(CN(CC3CCCO3)S(=O)(=O)c3ccccc3F)cc2c1 (configuration not stated)	0.8	2.6	0.3	33.8*
CN=c1scc(-c2ccccc2Br)n1/N=C/c1ccc(O)cc1O	-3.4	5.9	-0.1	96.2*
COc1cccc(CN2CCNC(=O)C2CC(=O)N(C)Cc2ccc(C)o2)c1 (configuration not stated)	0.8	-0.7	0.0	-3.3
SMILES	GPR151 activ	MITF inh	FBW7 activator	TEAD-YAP inh
S=c1nc2c(n[nH]1)c1ccccc1n2Cc1ccccc1	1.1	2.6	-0.2	-8.6
O=C(N/N=C/c1ccc(O)c(O)c1O)C1COc2ccccc2O1 (configuration not stated)	-0.3	55.3*	-1.2	-2.5
O=C(NCCCN1CCOC(c2ccccc2)C1)Nc1ccccc1Cl (configuration not stated)	-0.4	-0.4	-0.2	5.5
C/C(=N/NC(=O)c1cc(O)c(O)c(O)c1)c1ccc(F)cc1	-0.5	58.6*	-0.3	4.3
COCCNc1c(-c2ccccc2)nc2ccc(C)cn12	-1.2	4.5	0.1	-23.6
CCCNc1nc(Nc2nc3ccccc3n2C)nc2c1ncn2-c1ccccc1	3.9	-48.8	-0.2	54.6*
Cc1cnc(Nc2ccc(-n3ccnc3)cc2)nc1NCc1cccc(C(F)(F)F)c1	0.1	-10.2	0.1	36.7*
CNC(=O)c1ccccc1Nc1cc(Nc2cccnc2)ncc1C(F)(F)F	-1.0	5.4	-0.1	13.6
COC(=O)Cn1c(O)c(N=NC(=O)CNC(=O)c2ccccn2)c2ccccc21	0.6	-2.1	0.0	4.8
CN1CCN(Cc2c(O)ccc3c(=O)c(Oc4ccc(C(C)(C)C)cc4)c(C(F)(F)F)oc23)CC1	-1.0	2.9	0.9	34.0*
OCCC1CCCCN1c1ccnc2c(-c3ccoc3)cnn12 (configuration not stated)	0.9	-3.1	0.4	-9.4
CC1(C)C(=O)Nc2ccccc2N1C(=O)CCl	0.1	-8.0	0.1	48.2*
O=C(Nc1ccc(C23CC4CC(CC(c5ccccc5)(C4)C2)C3)cc1)c1cc([N+](=O)[O-])ccc1Cl	-1.6	11.2	0.2	58.6*
OCCN1CCN(C(c2cccs2)c2ccc3cccnc3c2O)CC1 (configuration not stated)	0.7	25.8	-0.4	87.1*
N#CCOc1ccccc1/C=N/n1nnnc1N	1.2	8.9	1.9*	11.1
Cc1cccc(NCC(=O)N/N=C/c2c(O)ccc3ccccc23)c1	1.7	-0.8	-0.1	7.2
CCN(CC)S(=O)(=O)c1ccc(C(=O)Nc2nc(-c3ccc(C)cc3C)cs2)cc1	-2.0	-1.9	0.2	6.8
CCC(Oc1ccccc1)C(=O)Nc1ccc(C#N)cc1 (configuration not stated)	-1.5	9.8	0.4	8.6
c1ccc(Nc2nccn3c(-c4ccoc4)cnc23)cc1	-4.8	0.3	0.3	66.2*
CC(C)N(CCNc1nc(Nc2cnccn2)nc2c1ncn2-c1ccsc1)C(C)C	-0.9	4.3	0.1	38.7*
COc1cc(Nc2nc(NCc3nc4ccccc4[nH]3)c3ncn(-c4ccccc4)c3n2)cc(OC)c1OC	-0.2	0.6	0.0	61.8*
COC(=O)c1c(NC(=O)CSc2nnc(N)s2)sc(C)c1C	0.9	-1.6	-0.1	1.0
CC(C)(C)c1ccc(OCCON2C(=O)CCC2=O)c(Cl)c1	3.3	-27.8	-0.1	2.1
Cc1nc(SCc2ccc(Br)cc2)n[nH]1	-0.4	15.0	0.0	33.3*
CN=c1scc(-c2ccccc2F)n1/N=C/c1ccc(O)c(O)c1O	-4.6	4.3	-0.4	88.7*
SMILES	GPR151 activ	MITF inh	FBW7 activator	TEAD-YAP inh
O=Nc1onc(-c2ccc([N+](=O)[O-])cc2)c1NO	1.2	-12.1	-0.2	10.0
O=Cc1ccc(-c2ccc(NCCc3ccccc3)nc2)cc1	1.0	10.4	0.6	-72.3
COc1ccc(C2NC(C(=O)O)C3C(=O)N(c4ccc(F)cc4)C(=O)C23)c(OC)c1OC (configuration not stated)	1.1	7.7	-0.1	0.3
COCC1CCCN(Cc2c(C(=O)N3CCCN(C)CC3)nc3sccn23)C1 (configuration not stated)	0.4	7.6	0.2	1.4
Cc1cc2cc(CCNS(=O)(=O)c3ccc([N+](=O)[O-])cc3)c(=O)[nH]c2cc1C	0.6	19.2	0.6	45.1*
COc1ccccc1NC(=O)Nc1ccnn1C1CCN(C(=O)c2ccoc2C)CC1	-1.5	7.6	0.0	-4.7
Cc1ccccc1-n1c(-c2ccc(Cl)cc2Cl)n[nH]c1=S	0.5	16.4	1.9*	-2.8
Cc1cccc(-n2ncc3c(Nc4ccc(C)cc4C)ncnc32)c1	0.1	8.2	0.0	-26.6

Assay outcomes as filed in PubChem BioAssay.
